# From PubChem BioAssay (Tox21)
# Where “and” joins values, the source holds several entries; their conditions need not be identical. Equal values may be shown once. Inconclusive results are not listed. Entries that show only a call come without a potency. Where a structure was tested more than once in an assay, its records may differ in their call. Calls of active or inactive are those of the source. Unless noted, calls come from the whole dose curve; as a rule, active = well fitted curve in the direction sought with a large enough effect in the repeat runs; inconclusive = weak or mixed curves; inactive = no such curve, though single readings can be large; an effect the other way counts as inactive or inconclusive.
# Columns and labels:
# [1] = molecular target: Thyrotropin-releasing hormone receptor (Homo sapiens) (UniProt P34981); test: qHTS assay to identify small molecule agonists of the thyrotropin-releasing hormone receptor (TRHR) signaling pathway (AID 1346891; calls by dose curve;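 note: HEK293 cells expressing TRHR with calcium dye readout; series mostly up to about 58 µM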)
# Sequence of Thyrotropin-releasing hormone receptor (Homo sapiens) (P34981 whole entry, looked up): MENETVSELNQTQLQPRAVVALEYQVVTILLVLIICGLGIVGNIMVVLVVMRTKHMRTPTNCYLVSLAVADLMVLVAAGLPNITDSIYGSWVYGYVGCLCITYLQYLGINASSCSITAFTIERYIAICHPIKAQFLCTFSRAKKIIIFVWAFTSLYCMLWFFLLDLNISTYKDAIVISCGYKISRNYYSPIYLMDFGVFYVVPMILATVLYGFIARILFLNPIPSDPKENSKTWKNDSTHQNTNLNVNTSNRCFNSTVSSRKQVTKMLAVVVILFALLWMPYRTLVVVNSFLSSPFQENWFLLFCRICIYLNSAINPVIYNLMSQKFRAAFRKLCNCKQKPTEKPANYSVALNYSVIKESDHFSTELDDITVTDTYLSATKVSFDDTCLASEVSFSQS
# Method in brief: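 Kinetic fluorescence (3 min, 1 s intervals) reported intracellular calcium after compound transfer onto TRHR-Hek293 cells pre-loaded with dye for 2 h at 37 °C.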
# [2] = Human pregnane X receptor (PXR) small molecule agonists, qHTS cell viability counter screen (AID 1346977); note: nearly all actives have a fitted effect of over 50% in size
# Method in brief: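 HepG2 cells stably carrying the PXR-Luc reporter are cultured with 5% charcoal-stripped FBS and treated with compounds for 24hr. CellTiter-Fluor is added at 23hr and fluorescence is read after 1hr.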
# [3] = Caspase-3/7 induction in HepG2 cells by small molecules, qHTS assay (AID 1346978); note: nearly all actives have a fitted effect of over 15% in size
# Method in brief: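 Caspase-3/7 induction was measured by Caspase-Glo 3/7 luminescence (30 min, room temperature) after a 17 hr compound exposure of wild-type HepG2 cells seeded at 2,000 per well and pre-incubated 5 hr.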
# [4] = Caspase-3/7 induction in CHO-K1 cells by small molecules, qHTS cell viability counter screen (AID 1346979); note: nearly all actives have a fitted effect of over 35% in size; note: potency is the fitted concentration of half-maximal effect
# Method in brief: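 Seeding: 1,500 CHO-K1 cells/well. Rest: 5hr, 37C. Treatment: compounds in DMSO, 16hr. Read: CellTiter-Fluor, 1hr, fluorescence.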
# [5] = Caspase-3/7 induction in CHO-K1 cells by small molecules, qHTS assay (AID 1346980); note: nearly all actives have a fitted effect of over 15% in size
# Method in brief: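 Luminescent Caspase-Glo 3/7 read (30min, room temperature) quantified apoptosis induction. Cells were wild-type CHO-K1, treated with compound for 17hr at 37 C and 5% CO2.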
# [6] = Caspase-3/7 induction in HepG2 cells by small molecules, qHTS cell viability counter screen (AID 1346981); note: nearly all actives have a fitted effect of over 30% in size; note: potency is the fitted concentration of half-maximal effect
# Method in brief: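 Fluorescence read-out of live-cell protease activity (CellTiter-Fluor) after 1 hr with reagent. This was measured in the same wells as the caspase-3/7 luminescence, on HepG2 cells exposed to DMSO-dissolved compounds for 16 hr at 37 C.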
# [7] = molecular target: Nuclear receptor subfamily 1 group I member 2 (Homo sapiens) (UniProt O75469); test: Human pregnane X receptor (PXR) small molecule agonists, qHTS assay (AID 1346982); note: nearly all actives have a fitted effect of over 35% in size; note: potency is the fitted concentration of half-maximal effect
# Sequence of Nuclear receptor subfamily 1 group I member 2 (Homo sapiens) (O75469 whole entry, looked up): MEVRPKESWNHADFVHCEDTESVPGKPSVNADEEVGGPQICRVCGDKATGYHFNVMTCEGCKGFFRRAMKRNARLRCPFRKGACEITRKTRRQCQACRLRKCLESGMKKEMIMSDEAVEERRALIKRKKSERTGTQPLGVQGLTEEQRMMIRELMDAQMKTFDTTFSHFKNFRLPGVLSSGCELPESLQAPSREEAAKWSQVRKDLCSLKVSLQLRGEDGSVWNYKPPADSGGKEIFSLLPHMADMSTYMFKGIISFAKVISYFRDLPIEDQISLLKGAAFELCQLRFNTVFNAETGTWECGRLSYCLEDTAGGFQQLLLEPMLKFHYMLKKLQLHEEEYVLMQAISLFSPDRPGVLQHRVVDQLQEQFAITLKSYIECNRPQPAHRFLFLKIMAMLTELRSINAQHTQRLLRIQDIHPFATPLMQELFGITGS
# Method in brief: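 HepG2 PXR-Luc reporter line, 5% charcoal-stripped FBS; 5 hr pre-incubation, compound (DMSO) 24 hr at 37 C/5% CO2; ONE-Glo 30 min RT; luminescence read-out.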
# [8] = molecular target: Nuclear receptor subfamily 1 group I member 2 (Rattus norvegicus) (UniProt Q9R1A7); test: Rat pregnane X receptor (rPXR) activation by small molecules, qHTS assay (AID 1346983); details: rPXR luciferase reporter cells, One-Glo luminescence, 24 h; max activation: stronger effect = higher value; note: potency is the fitted concentration of half-maximal effect; nearly all actives have a fitted effect of over 20% in size
# Method in brief: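 Luminescent readout (One-Glo luciferase, 30 min room temperature) followed 24 hr compound treatment at 37 C of rPXR cells plated 2,000 per well and preincubated 5hr; qHTS format with compounds delivered in DMSO.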
# [9] = molecular target: Nuclear receptor subfamily 1 group I member 2 (Homo sapiens) (UniProt O75469); test: CYP3A4 induction through human pregnane X receptor (PXR) by small molecules, qHTS assay (AID 1346984); note: nearly all actives have a fitted effect of over 40% in size
# Method in brief: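 HepG2-derived DPX-2 line carrying PXR plus a CYP3A4-promoter luciferase reporter; cells plated 5 hr, compound-exposed 24 hr at 37C. CYP3A4 activity probed with 3uM (final) Luciferin-IPA for 3hr, then luciferase read after One-Glo.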
# [10] = molecular target: Nuclear receptor subfamily 1 group I member 2 (Homo sapiens) (UniProt O75469); test: Human pregnane X receptor (PXR) activation by small molecules, qHTS assay (AID 1346985); note: nearly all actives have a fitted effect of over 40% in size
# Method in brief: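 DPX-2 cells (HepG2 co-transfected with a PXR response element and a CYP3A4-promoter luciferase construct) were seeded at 2,000 per well, rested 5 hr at 37C, then exposed to DMSO-dissolved compounds for 24 hr. Activation was read as luciferase luminescence.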
# [11] = molecular target: Acetylcholinesterase (Homo sapiens) (UniProt P22303); test: Acetylcholinesterase (AChE) small molecule antagonists: colormetric cell-based qHTS assay (AID 1347395; calls by dose curve; note: nearly all actives have a fitted effect of over 30% in size)
# Sequence of Acetylcholinesterase (Homo sapiens) (P22303 whole entry, looked up): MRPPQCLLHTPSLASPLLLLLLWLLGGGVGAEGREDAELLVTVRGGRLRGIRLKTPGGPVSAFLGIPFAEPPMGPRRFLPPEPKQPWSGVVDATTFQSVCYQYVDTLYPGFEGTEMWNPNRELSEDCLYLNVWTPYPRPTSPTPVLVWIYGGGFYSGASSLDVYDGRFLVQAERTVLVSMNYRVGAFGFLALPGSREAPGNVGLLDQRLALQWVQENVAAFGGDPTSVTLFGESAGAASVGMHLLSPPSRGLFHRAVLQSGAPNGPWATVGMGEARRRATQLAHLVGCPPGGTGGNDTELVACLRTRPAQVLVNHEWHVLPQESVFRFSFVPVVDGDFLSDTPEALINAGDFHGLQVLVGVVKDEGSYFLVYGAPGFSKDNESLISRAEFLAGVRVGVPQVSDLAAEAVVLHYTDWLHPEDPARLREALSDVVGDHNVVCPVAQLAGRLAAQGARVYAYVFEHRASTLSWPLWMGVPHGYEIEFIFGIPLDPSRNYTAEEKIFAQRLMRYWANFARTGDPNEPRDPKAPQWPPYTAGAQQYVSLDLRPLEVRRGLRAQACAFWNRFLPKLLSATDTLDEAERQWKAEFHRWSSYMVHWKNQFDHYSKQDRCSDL
# Method in brief: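 Quantitative HTS in attached SH-SY5Y cells: 30 min compound exposure, then 90 min with acetylthiocholine and DTNB at 37 C; colour from thiocholine reports AChE activity.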
# [12] = molecular target: Acetylcholinesterase (Homo sapiens) (UniProt P22303); test: Acetylcholinesterase (AChE) small molecule antagonists: enzyme-based qHTS assay (AID 1347397; calls by dose curve; note: nearly all actives have a fitted effect of over 55% in size); details: Potency: AChE enzyme activity inhibition
# Method in brief: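 Colorimetric DTNB readout of acetylthiocholine hydrolysis, 10 min at room temperature, after 30 min room-temperature exposure of 50 mU/mL recombinant human enzyme to compound; DMSO vehicle control.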
# [13] = molecular target: Acetylcholinesterase (Homo sapiens) (UniProt P22303); test: Acetylcholinesterase (AChE) small molecule antagonists: fluorescence cell-based qHTS assay (AID 1347398; calls by dose curve; note: nearly all actives have a fitted effect of over 50% in size); details: Potency: AChE activity
# Method in brief: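 Cellular AChE activity read as thiocholine from acetylthiocholine hydrolysis, detected by Thiolite Green fluorescence at 490/520 nm after 40 min at room temperature. Compounds were pre-incubated 30 min at 37 C on adherent SH-SY5Y cells.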
# [14] = molecular target: Acetylcholinesterase (Homo sapiens) (UniProt P22303); test: Acetylcholinesterase (AChE) small molecule antagonists: enzyme-based qHTS assay with human liver microsomes (AID 1347399; calls by dose curve; note: nearly all actives have a fitted effect of over 60% in size); details: Potency: qHTS inhibition
# Method in brief: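 Recombinant human AChE (50 mU/mL in the enzyme mix) and human liver microsomes (0.25 mg/mL final) were preincubated with compound and NADPH (0.25 mg/mL final) for 30 min at 37 C. Acetylthiocholine/DTNB was then added; thiocholine was read colorimetrically after 10 min at room temperature.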
# [15] = molecular target: Cytochrome P450 2D6 (Homo sapiens) (UniProt P10635); test: Cytochrome P450 Family 2 Subfamily D Member 6 (CYP2D6) small molecule antagonists: luciferase reporter qHTS assay (AID 1671196); note: nearly all actives have a fitted effect of over 50% in size; note: potency is the fitted concentration of half-maximal effect
# Sequence of Cytochrome P450 2D6 (Homo sapiens) (P10635 whole entry, looked up): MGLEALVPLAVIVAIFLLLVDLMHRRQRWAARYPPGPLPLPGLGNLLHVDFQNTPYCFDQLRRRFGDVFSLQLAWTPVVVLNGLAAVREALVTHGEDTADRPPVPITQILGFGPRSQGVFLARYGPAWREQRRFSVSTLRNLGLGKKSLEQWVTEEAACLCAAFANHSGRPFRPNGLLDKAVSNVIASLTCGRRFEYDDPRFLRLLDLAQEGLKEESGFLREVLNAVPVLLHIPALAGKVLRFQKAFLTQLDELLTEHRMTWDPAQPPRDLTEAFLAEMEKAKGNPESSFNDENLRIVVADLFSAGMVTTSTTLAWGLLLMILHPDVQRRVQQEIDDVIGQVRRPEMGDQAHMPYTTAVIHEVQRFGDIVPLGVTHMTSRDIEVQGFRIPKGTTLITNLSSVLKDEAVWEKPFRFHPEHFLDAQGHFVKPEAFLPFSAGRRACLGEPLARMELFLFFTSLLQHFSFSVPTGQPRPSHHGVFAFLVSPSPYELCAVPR
# Method in brief: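 Luminogenic proluciferin substrate, CYP2D6 enzyme; 10 min RT preincubation with compound, NADPH regeneration system added, 1 h RT. Stop/detection reagent, 20 min RT, luminescence read (RLU). Signal proportional to CYP activity.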
# [16] = molecular target: Cytochrome P450 2C19 (Homo sapiens) (UniProt P33261); test: Cytochrome P450 Family 2 Subfamily C Member 19 (CYP2C19) small molecule antagonists: luciferase reporter qHTS assay (AID 1671197); note: nearly all actives have a fitted effect of over 65% in size; note: potency is the fitted concentration of half-maximal effect
# Sequence of Cytochrome P450 2C19 (Homo sapiens) (P33261 whole entry, looked up): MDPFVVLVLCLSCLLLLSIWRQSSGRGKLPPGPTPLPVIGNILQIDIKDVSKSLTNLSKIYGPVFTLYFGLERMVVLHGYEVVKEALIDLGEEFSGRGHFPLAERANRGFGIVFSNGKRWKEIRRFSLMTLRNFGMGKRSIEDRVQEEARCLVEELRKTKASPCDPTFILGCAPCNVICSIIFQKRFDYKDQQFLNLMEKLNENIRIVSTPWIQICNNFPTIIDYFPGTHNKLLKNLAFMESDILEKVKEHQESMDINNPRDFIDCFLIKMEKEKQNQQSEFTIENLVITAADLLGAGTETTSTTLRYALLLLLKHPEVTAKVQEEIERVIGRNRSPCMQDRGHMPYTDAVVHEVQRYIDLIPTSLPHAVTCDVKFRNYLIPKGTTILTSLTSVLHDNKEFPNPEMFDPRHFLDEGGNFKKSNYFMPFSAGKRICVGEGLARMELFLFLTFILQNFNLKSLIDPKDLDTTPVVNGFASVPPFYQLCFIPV
# Method in brief: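 Quantitative high-throughput screen of the Tox21 library using CYP2C19 with proluciferin substrate. Reaction: NADPH regeneration, 37C, 1 h, after 10 min compound preincubation at room temperature. Readout: luminescence.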
# [17] = molecular target: Cytochrome P450 1A2 (Homo sapiens) (UniProt P05177); test: Cytochrome P450 Family 1 Subfamily A Member 2 (CYP1A2) small molecule antagonists: luciferase reporter qHTS assay (AID 1671199); note: nearly all actives have a fitted effect of over 50% in size; note: potency is the fitted concentration of half-maximal effect
# Sequence of Cytochrome P450 1A2 (Homo sapiens) (P05177 whole entry, looked up): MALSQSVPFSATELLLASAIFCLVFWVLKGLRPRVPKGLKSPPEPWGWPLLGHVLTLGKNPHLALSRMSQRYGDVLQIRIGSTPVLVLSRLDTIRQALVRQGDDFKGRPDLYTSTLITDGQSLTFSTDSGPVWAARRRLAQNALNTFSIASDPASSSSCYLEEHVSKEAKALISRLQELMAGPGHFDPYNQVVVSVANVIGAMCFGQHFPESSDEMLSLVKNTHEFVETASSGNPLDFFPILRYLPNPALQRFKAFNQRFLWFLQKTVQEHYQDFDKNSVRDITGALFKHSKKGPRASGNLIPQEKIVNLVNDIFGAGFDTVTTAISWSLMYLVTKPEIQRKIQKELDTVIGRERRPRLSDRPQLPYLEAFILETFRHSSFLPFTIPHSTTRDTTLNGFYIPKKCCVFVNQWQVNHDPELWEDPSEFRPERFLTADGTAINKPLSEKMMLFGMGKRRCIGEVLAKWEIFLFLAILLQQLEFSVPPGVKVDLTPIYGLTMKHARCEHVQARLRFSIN
# Method in brief: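 Luminescence readout (relative luminescence units) after luciferin detection reagent, 20 min RT. Preceded by 1 h room-temperature CYP1A2 reaction with NADPH regeneration solution following 10 min compound preincubation with enzyme and proluciferin substrate. Furafylline positive control.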
# [18] = molecular target: Voltage-gated inwardly rectifying potassium channel KCNH2 (Homo sapiens) (UniProt Q12809); test: Human Ether-a-go-go-Related Gene (hERG) channel small molecule antagonists: fluorescence cell-based qHTS assay (AID 1671200)
# Sequence of Voltage-gated inwardly rectifying potassium channel KCNH2 (Homo sapiens) (Q12809 whole entry, looked up): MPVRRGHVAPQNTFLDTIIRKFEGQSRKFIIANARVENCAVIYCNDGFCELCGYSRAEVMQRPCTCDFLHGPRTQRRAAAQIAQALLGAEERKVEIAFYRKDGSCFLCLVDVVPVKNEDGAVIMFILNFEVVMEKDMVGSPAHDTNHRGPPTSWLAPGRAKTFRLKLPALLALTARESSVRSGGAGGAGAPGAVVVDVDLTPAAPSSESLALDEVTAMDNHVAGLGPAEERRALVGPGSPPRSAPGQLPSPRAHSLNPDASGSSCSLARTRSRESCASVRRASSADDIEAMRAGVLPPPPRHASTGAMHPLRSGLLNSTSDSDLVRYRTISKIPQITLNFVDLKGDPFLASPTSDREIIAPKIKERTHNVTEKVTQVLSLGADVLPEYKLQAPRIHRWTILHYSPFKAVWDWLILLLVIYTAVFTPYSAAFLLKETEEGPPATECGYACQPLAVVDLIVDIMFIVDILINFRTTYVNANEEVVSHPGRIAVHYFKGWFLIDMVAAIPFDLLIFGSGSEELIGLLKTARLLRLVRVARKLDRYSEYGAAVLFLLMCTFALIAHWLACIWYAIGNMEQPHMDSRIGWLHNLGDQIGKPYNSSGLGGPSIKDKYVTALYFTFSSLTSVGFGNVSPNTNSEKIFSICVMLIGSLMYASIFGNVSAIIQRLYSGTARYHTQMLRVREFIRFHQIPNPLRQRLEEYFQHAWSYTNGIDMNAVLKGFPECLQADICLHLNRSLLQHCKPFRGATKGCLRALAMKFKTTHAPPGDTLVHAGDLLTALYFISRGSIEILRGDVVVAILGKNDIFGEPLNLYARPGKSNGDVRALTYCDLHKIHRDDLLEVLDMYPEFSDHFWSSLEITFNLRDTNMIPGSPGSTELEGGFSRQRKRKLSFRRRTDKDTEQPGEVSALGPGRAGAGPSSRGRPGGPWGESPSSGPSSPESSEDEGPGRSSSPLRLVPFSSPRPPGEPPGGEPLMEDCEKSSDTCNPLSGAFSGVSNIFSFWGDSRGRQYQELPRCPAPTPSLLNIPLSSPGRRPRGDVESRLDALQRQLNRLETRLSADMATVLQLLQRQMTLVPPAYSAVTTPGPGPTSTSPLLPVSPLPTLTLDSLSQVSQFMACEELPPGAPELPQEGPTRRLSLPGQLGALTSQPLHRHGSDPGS
# Method in brief: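 First, 1000 cells per well are seeded and cultured overnight at 37 C. Next, FluxOR II dye is loaded for 1 h at room temperature, protected from light. After 10 more minutes, stimulus is added and fluorescence is read.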
# [19] = molecular target: Cytochrome P450 3A4 (Homo sapiens) (UniProt P08684); test: Cytochrome P450 Family 3 Subfamily A Member 4 (CYP3A4) small molecule antagonists: luciferase reporter qHTS assay (AID 1671201)
# Sequence of Cytochrome P450 3A4 (Homo sapiens) (P08684 whole entry, looked up): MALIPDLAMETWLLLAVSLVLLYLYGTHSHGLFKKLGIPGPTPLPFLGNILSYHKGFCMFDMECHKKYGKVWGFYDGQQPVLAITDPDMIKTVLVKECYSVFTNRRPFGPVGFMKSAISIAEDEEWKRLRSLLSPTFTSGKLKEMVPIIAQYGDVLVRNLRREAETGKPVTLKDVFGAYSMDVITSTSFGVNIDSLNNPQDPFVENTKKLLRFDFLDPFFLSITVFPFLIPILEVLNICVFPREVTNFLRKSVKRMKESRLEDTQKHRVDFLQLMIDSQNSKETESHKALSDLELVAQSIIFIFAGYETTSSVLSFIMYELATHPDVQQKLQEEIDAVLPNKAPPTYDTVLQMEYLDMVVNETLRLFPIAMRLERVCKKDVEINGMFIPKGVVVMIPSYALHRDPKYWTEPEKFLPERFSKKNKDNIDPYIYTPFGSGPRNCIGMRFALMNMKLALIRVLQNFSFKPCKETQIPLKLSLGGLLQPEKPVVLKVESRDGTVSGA
# Method in brief: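 Enzyme and proluciferin substrate are mixed with test chemicals for 10 min, then NADPH regeneration system drives turnover for 1 h at room temperature. A detection reagent halts the reaction; luminescence after 20 min gives relative activity.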
# [20] = molecular target: Cytochrome P450 2C9 (Homo sapiens) (UniProt P11712); test: Cytochrome P450 Family 2 Subfamily C Member 9 (CYP2C9) small molecule antagonists: luciferase reporter qHTS assay (AID 1671198)
# Method in brief: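 Enzyme-substrate mix preincubated with compound 10 min at room temperature; reaction started with NADPH regeneration solution, 1 h 37C. Luminescent luciferin product read after 20 min detection reagent.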
SMILES,outcome [1],Potency [2],outcome [3],Potency [4],outcome [5],Potency [6],Potency [7],Potency [8],Potency [9],Potency [10],Potency [11],Potency [12],Potency [13],Potency [14],Potency [15],Potency [16],Potency [17],Potency [18],Potency [19],Potency [20]
O=[N+]([O-])c1cc([As](=O)(O)O)ccc1O,inactive,inactive,inactive,inactive,inactive,inactive,inactive,12.6 µM (active),inactive,inactive,inactive,inactive,inactive,inactive,inactive,inactive,inactive,inactive,inactive,–
O=[N+]([O-])c1ccc(Cl)c(Cl)c1,inactive,inactive,inactive,inactive,inactive,inactive,inactive,–,–,–,inactive,inactive,inactive,inactive,–,71.1 µM (active) and inactive,inactive and 22.4 µM (active),inactive,inactive,–
OCCCCO,inactive,–,inactive,inactive,inactive,inactive,–,–,–,–,–,–,–,–,–,–,–,inactive,–,–
CCCOC(=O)c1ccccc1C(=O)OCCC,inactive,–,inactive,inactive,inactive,inactive,–,–,–,–,inactive,inactive,inactive,inactive,inactive,8.09 µM (active) and 8.94 µM (active),2.03 µM (active) and 3.17 µM (active),inactive,inactive,–
CCOc1ccc(N)cc1,inactive,inactive,inactive,inactive,inactive,inactive,inactive,–,–,–,inactive,inactive,inactive,inactive,31.8 µM (active) and 39.9 µM (active),40 µM (active) and inactive,35.7 µM (active),inactive,inactive,–
Cl/C=C/Cl,inactive,–,inactive,inactive,inactive,inactive,inactive and 29.6 µM (active),–,–,–,inactive,inactive,inactive,inactive,inactive,inactive,inactive,inactive,inactive,inactive
O=C(O)CCCc1ccc(N(CCCl)CCCl)cc1,inactive,–,inactive,34.5 µM (active) and 21.7 µM (active) and 21.1 µM (active),inactive,54.7 µM (active) and inactive,–,–,–,–,inactive,inactive,inactive,inactive,inactive,inactive,inactive,inactive,inactive,inactive
